Our source for the AC50 and outcome values is PubChem BioAssay (EPA / NIEHS).

Common to all, as to conditions: mRNA level, 48 h; actives raise or lower the signal
Read-out in assay [1]: Cytochrome P450 (CYP2B6), CYP2B6 (gene 1555)
The assay can be described thus: LTEA_HepaRG_CYP2B6: Life Technologies and Expression Analysis (LTEA) Assay for Cytochrome P450 (CYP2B6) using HepaRG (AID 2283481). In short, it runs like this:
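HepaRG cells plated 48 h, switched to serum-free induction medium, then dosed 48 h (8 points, half-log from 100 uM, 0.5% DMSO). RNA isolated; CYP2B6 expression measured by qRT-PCR; gain or loss fitted relative to DMSO.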

Read-out in assay [2]: Cytochrome P450 2C19 (Homo sapiens) (UniProt P33261)
The assay can be described thus: LTEA_HepaRG_CYP2C19: Life Technologies and Expression Analysis (LTEA) Assay for CYP2C19 using HepaRG (AID 2283482). In short, it runs like this: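 Transcript levels of CYP2C19 were quantified by qRT-PCR after HepaRG cells were treated for 48 hours with test chemicals up to 100 uM (eight half-log concentrations, 0.5% DMSO vehicle). Gain or loss of signal was fitted relative to DMSO.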

Read-out in another assay: CYP2C8 (gene 1558)
The assay can be described thus: LTEA_HepaRG_CYP2C8: Life Technologies and Expression Analysis (LTEA) Assay for CYP2C8 using HepaRG (AID 2283483). The method, boiled down:
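CYP2C8 mRNA induction or loss, by qRT-PCR normalized to ACTB/GAPDH/POLR2A, is read in HepaRG cells after 48 h treatment. Concentrations run from 100 uM down in half-log dilutions, with 0.5% DMSO as vehicle and baseline.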

Read-out in another assay: CYP2C9 (gene 1559)
The experiment in a line: LTEA_HepaRG_CYP2C9: Life Technologies and Expression Analysis (LTEA) Assay for CYP2C9 using HepaRG (AID 2283484). In short, it runs like this: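 Cells plated 48 h, switched to serum-free induction medium, then treated in duplicate for 48 h at eight concentrations (max 100 uM, 0.5% DMSO). RNA then analysed by qRT-PCR for CYP2C9; curves fitted in both directions relative to DMSO.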

Read-out in the next assay: CYP2E1 (gene 1571)
The experiment in a line: LTEA_HepaRG_CYP2E1: Life Technologies and Expression Analysis (LTEA) Assay for CYP2E1 using HepaRG (AID 2283485). In short, it runs like this:
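Differentiated HepaRG cells were treated in duplicate for 48 h with chemicals in 0.5% DMSO, from 100 uM downward in half-log dilutions. RNA was then analysed by qRT-PCR for CYP2E1 induction or loss.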

Read-out in another assay: CYP4A11 (gene 1579)
The assay can be described thus: LTEA_HepaRG_CYP4A11: Life Technologies and Expression Analysis (LTEA) Assay for CYP4A11 using HepaRG (AID 2283486). In short, it runs like this: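 HepaRG, 48 h chem exposure, 8 conc (100 uM top, half-log), 0.5% DMSO vehicle; qRT-PCR readout, housekeeping-gene normalized; bidirectional curve fit vs DMSO baseline.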

Read-out in assay [3]: Cytochrome P450 3A4 (Homo sapiens) (UniProt P08684)
The experiment in a line: LTEA_HepaRG_CYP3A4: Life Technologies and Expression Analysis (LTEA) Assay for CYP3A4 using HepaRG (AID 2283487). In short, it runs like this: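 Differentiated HepaRG cells in serum-free induction medium exposed in duplicate for 48 h to 8 half-log concentrations up to 100 uM in 0.5% DMSO. CYP3A4 mRNA measured by qRT-PCR normalized to ACTB, GAPDH and POLR2A; bidirectional fit versus DMSO.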

Read-out in assay [4]: DNA damage-inducible transcript 3 (DDIT3), DDIT3 (gene 1649)
The experiment in a line: LTEA_HepaRG_DDIT3: Life Technologies and Expression Analysis (LTEA) Assay for DNA damage-inducible transcript 3 (DDIT3) using HepaRG (AID 2283488). In short, it runs like this: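 Changes in DDIT3 transcript, in either direction relative to 0.5% DMSO vehicle, were quantified by TaqMan qRT-PCR after 48 h chemical exposure of HepaRG cells at 8 concentrations, maximum 100 uM.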

Read-out in assay [5]: Pro-epidermal growth factor (Homo sapiens) (UniProt P01133)
The experiment in a line: LTEA_HepaRG_EGF: Life Technologies and Expression Analysis (LTEA) Assay for Epidermal growth factor (EGF) using HepaRG (AID 2283489). The method, boiled down:
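HepaRG, 48 h dosing, 100 uM top, half-log x8, 0.5% DMSO. Readout: TaqMan qRT-PCR (Fluidigm array), housekeeping-normalized. Gain or loss of signal fit vs DMSO.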

Read-out in assay [6]: Early growth response protein 1 (EGR1) transcription factor, EGR1 (gene 1958)
The experiment in a line: LTEA_HepaRG_EGR1: Life Technologies and Expression Analysis (LTEA) Assay for Early growth response protein 1 (EGR1) transcription factor using HepaRG (AID 2283490). The method, boiled down: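 Read-out is EGR1 mRNA level by qRT-PCR, normalized to three housekeeping genes and analysed for gain or loss of signal against 0.5% DMSO. Source cells: human HepaRG, treated 48 h at up to 100 uM in half-log dilutions.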

Read-out in assay [7]: Cytochrome P450 3A7 (Homo sapiens) (UniProt P24462)
The experiment in a line: LTEA_HepaRG_CYP3A7: Life Technologies and Expression Analysis (LTEA) Assay for CYP3A7 using HepaRG (AID 2283492). The method, boiled down: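 Human HepaRG liver cells, 48 h post-plating, switched to serum-free induction medium and exposed in duplicate for 48 h. Dosing: 100 uM top, half-log dilutions, 8 points, 0.5% DMSO vehicle. Read-out: CYP3A7 mRNA, gain or loss fitted against DMSO baseline.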

Read-out in the next assay: CYP3A5 (gene 1577)
The experiment in a line: LTEA_HepaRG_CYP3A5: Life Technologies and Expression Analysis (LTEA) Assay for CYP3A5 using HepaRG (AID 2283493). The method, boiled down: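 mRNA induction or loss of CYP3A5 assessed in HepaRG after 48 h dosing, 100 uM top concentration, duplicate wells; TaqMan qRT-PCR with ACTB, GAPDH, POLR2A normalization; 0.5% DMSO as negative control.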

Read-out in assay [8]: Fatty Acid-Binding Protein 1 (FABP1), FABP1 (gene 2168)
The assay can be described thus: LTEA_HepaRG_FABP1: Life Technologies and Expression Analysis (LTEA) Assay for Fatty Acid-Binding Protein 1 (FABP1) using HepaRG (AID 2283494). In short, it runs like this: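 HepaRG, 48 h post-plating switched to serum-free induction medium, then dosed 48 h (duplicate, 8 pts, ≤100 uM, 0.5% DMSO). RNA → Fluidigm TaqMan qRT-PCR, FABP1 normed to ACTB/GAPDH/POLR2A. Bidirectional curve fit vs DMSO.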

Read-out in assay [9]: Cytochrome P450 4A22 (Homo sapiens) (UniProt Q5TCH4)
The assay can be described thus: LTEA_HepaRG_CYP4A22: Life Technologies and Expression Analysis (LTEA) Assay for Cytochrome P450 4A22 (CYP4A22) using HepaRG (AID 2283495). In short, it runs like this:
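Readout is CYP4A22 transcript induction or loss, quantified by qRT-PCR and normalized to ACTB, GAPDH and POLR2A. Human HepaRG cells receive test chemicals for 48 h at eight half-log concentrations from 100 uM in 0.5% DMSO.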

Read-out in assay [10]: Cytochrome P450 7A1 (Homo sapiens) (UniProt P22680)
The experiment in a line: LTEA_HepaRG_CYP7A1: Life Technologies and Expression Analysis (LTEA) Assay for Cytochrome P450 7A1 (CYP7A1) using HepaRG (AID 2283496). The method, boiled down: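 Gene expression endpoint in human HepaRG liver cells treated for 48 h with test chemicals (up to 100 uM, 0.5% DMSO). Values come from bidirectional concentration-response fitting versus DMSO.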

Read-out in assay [11]: Glutamate-cysteine ligase catalytic (GCLC), GCLC (gene 2729)
The assay can be described thus: LTEA_HepaRG_GCLC: Life Technologies and Expression Analysis (LTEA) Assay for Glutamate-cysteine ligase catalytic (GCLC) using HepaRG (AID 2283498). The method, boiled down:
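Read-out is GCLC transcript level by Fluidigm-based TaqMan qRT-PCR, normalized to three housekeeping genes and fitted in both directions relative to 0.5% DMSO. Human HepaRG cells received chemicals for 48 h, up to 100 uM.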

Read-out in assay [12]: growth arrest and DNA damage 45 (GADD45G), GADD45G (gene 10912)
The experiment in a line: LTEA_HepaRG_GADD45G: Life Technologies and Expression Analysis (LTEA) Assay for growth arrest and DNA damage 45 (GADD45G) using HepaRG (AID 2283499). In short, it runs like this:
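Gain or loss of GADD45G mRNA, quantified by TaqMan qRT-PCR against three housekeeping genes, is fitted in both directions relative to 0.5% DMSO. Human HepaRG cultures receive test chemical for 48 h at up to 100 uM.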

Read-out in assay [13]: Glutamate-cysteine ligase regulatory (GCLM), GCLM (gene 2730)
The assay can be described thus: LTEA_HepaRG_GCLM: Life Technologies and Expression Analysis (LTEA) Assay for Glutamate-cysteine ligase regulatory (GCLM) using HepaRG (AID 2283500). The method, boiled down: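 Human liver HepaRG cultures receive test chemicals for 48 hours at up to 100 uM in 0.5% DMSO. GCLM expression is measured by qRT-PCR and analysed for increases or decreases against vehicle.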

Structures are written as SMILES. Values joined by “and” are separate entries in the source; they are usually repeats but may differ in a detail not shown here. Identical values can stand only once. A structure can be active in one record and inactive in another. Active and inactive are the calls of the source. The calls were made as follows: active = hit-call score of the fitted dose curve at least 0.9, where 1 is the maximum; inactive = score below 0.9.

Sequence of Cytochrome P450 2C19 (Homo sapiens) (P33261 whole entry, looked up): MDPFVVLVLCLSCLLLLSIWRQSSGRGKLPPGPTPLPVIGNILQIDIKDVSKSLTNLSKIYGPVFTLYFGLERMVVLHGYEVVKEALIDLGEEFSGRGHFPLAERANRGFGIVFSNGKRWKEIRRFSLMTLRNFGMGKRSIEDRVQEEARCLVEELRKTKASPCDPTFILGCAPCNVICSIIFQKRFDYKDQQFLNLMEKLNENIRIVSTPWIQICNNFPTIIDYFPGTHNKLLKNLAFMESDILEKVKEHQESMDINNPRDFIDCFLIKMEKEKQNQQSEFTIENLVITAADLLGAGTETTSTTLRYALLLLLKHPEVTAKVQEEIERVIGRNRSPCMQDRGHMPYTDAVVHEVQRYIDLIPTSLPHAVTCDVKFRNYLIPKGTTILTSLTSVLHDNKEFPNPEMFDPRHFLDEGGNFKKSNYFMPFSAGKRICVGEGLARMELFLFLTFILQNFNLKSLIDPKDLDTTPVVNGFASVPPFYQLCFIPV
Sequence of Cytochrome P450 3A7 (Homo sapiens) (P24462 whole entry, looked up): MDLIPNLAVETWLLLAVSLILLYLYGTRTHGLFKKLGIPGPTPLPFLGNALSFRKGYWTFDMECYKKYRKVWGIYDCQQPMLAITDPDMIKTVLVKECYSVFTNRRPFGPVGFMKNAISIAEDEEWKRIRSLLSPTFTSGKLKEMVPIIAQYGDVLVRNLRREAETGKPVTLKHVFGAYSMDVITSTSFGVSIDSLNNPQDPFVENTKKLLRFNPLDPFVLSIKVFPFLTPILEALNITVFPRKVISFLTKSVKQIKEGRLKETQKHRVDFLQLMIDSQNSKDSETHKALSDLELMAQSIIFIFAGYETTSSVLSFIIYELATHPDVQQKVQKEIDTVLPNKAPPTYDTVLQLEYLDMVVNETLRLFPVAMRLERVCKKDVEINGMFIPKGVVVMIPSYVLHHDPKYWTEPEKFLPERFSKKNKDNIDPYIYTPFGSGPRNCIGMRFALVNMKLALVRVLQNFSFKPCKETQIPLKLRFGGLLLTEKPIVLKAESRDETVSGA
Sequence of Cytochrome P450 3A4 (Homo sapiens) (P08684 whole entry, looked up): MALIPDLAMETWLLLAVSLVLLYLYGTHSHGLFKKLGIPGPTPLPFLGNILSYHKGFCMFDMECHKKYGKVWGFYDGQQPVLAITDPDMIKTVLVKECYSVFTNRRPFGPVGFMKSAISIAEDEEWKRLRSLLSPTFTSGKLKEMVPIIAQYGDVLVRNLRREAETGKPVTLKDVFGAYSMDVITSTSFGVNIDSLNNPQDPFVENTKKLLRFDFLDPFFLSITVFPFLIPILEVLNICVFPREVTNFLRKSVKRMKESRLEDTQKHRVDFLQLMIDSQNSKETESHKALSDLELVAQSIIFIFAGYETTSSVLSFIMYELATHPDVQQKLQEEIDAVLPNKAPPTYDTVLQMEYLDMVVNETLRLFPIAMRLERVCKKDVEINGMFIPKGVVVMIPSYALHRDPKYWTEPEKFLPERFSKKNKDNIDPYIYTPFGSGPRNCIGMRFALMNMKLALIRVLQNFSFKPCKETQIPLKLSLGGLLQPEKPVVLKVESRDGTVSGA

As for `COc1cnc(OC)n2nc(NS(=O)(=O)c3c(OCC(F)F)cccc3C(F)(F)F)nc12`, the half-maximal activity concentration (AC50) (commonly the concentration giving half of the maximal activity seen) was 6.02 µM (active) in assay [1]; 10.8 µM (active) in assay [2]; 30.2 µM (active) with CYP2E1 (gene 1571); 11.5 µM (active) with CYP4A11 (gene 1579); 8.2 µM (active) in assay [3]; 9.46 µM (active) in assay [9]. Besides, the AC50 in assay [10] is 26.2 µM (active). For the same compound, the call (with CYP2C8 (gene 1558); with CYP2C9 (gene 1559); in assay [4]; in assay [5]; in [6]; in assay [7]) was inactive. Besides, the call (with CYP3A5 (gene 1577); in [8]; in [11]; in assay [12]; in assay [13]) was inactive.
`CO/C=C(/C(=O)OC)c1ccccc1Oc1cc(Oc2ccccc2C#N)ncn1`: the concentration at half-maximal activity (AC50) in assay [1] was 75.2 µM (active) and 72.2 µM (active) and 71.5 µM (active); in assay [2] it was 84.1 µM (active) and 83.3 µM (active) and 82.3 µM (active); with CYP2C8 (gene 1558) it was 79.9 µM (active) and 79.2 µM (active) and 78.1 µM (active); in the assay with CYP2C9 (gene 1559) it was 79.1 µM (active) and 79 µM (active) and 93.4 µM (active); with CYP2E1 (gene 1571), 34.6 µM (active) and 50 µM (active) and 33.2 µM (active); with CYP4A11 (gene 1579) it was 66.4 µM (active) and 68.3 µM (active) and 40.2 µM (active). For the same compound, the AC50 was 77.9 µM (active) and 94.2 µM (active) and 77.2 µM (active) in [4]; 13 µM (active) and 13.3 µM (active) in [6]; 62.6 µM (active) and 35.6 µM (active) with CYP3A5 (gene 1577); 82.4 µM (active) and 75.6 µM (active) and 73.2 µM (active) in assay [8]; 76.3 µM (active) and 66.9 µM (active) and 65.6 µM (active) in [9]; 93.4 µM (active) and 94.1 µM (active) and 87.4 µM (active) in assay [10]. In addition, the half-maximal activity concentration (AC50) was 78 µM (active) and 80.2 µM (active) and 73.5 µM (active) in assay [12]; 75.6 µM (active) and 63.3 µM (active) and 71.8 µM (active) in assay [13]. Besides, the compound was classed as inactive (in [5]; in assay [6]; in assay [7]; with CYP3A5 (gene 1577); in assay [11]).
Turning to `COC(=O)C(C)Oc1ccc(Oc2ccc(Cl)cc2Cl)cc1` (stereo not given), the compound was called inactive (in [1]; with CYP2C8 (gene 1558); in the assay with CYP2C9 (gene 1559); in [3]; in assay [4]; in assay [5]). The result (in [6]; in the assay with CYP3A5 (gene 1577); in [8]; in assay [10]; in [11]; in assay [12]) was inactive. Further, in assay [13], the outcome was inactive. Also, the concentration at half-maximal activity (AC50) in assay [2] is 29.4 µM (active); with CYP2E1 (gene 1571), 50 µM (active); with CYP4A11 (gene 1579), 12.7 µM (active); in assay [7], 27.3 µM (active); in [9] it was 12.7 µM (active).
